The values that follow come from PubChem BioAssay (EPA / NIEHS).

Activity calls are given as the source filed them. Rule for the calls: active = hit-call score of the fitted dose curve at least 0.9, where 1 is the maximum; inactive = score below 0.9.

Conditions in all cases: mRNA level, 48 h; actives raise or lower the signal
Read-out in one assay: MYC, MYC (gene 4609)
The assay can be described thus: LTEA_HepaRG_MYC: Life Technologies and Expression Analysis (LTEA) Assay for MYC using HepaRG (AID 2283518). A digest of the protocol: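 Differentiated human HepaRG cells, plated 48 h then switched to serum-free induction medium, were exposed in duplicate for 48 h to 8-point half-log series up to 100 uM in 0.5% DMSO. MYC mRNA measured by qRT-PCR, normalized to ACTB/GAPDH/POLR2A.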

Read-out in assay [1]: matrix metalloproteinase-3 (MMP3), MMP3 (gene 4314)
The assay can be described thus: LTEA_HepaRG_MMP3: Life Technologies and Expression Analysis (LTEA) Assay for matrix metalloproteinase-3 (MMP3) using HepaRG (AID 2283519). In a few lines: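 Human liver HepaRG cultures received chemicals (top concentration 100 uM, 0.5% DMSO) for 48 h in duplicate. MMP3 mRNA induction or loss was then assessed via TaqMan qRT-PCR with housekeeping-gene normalisation.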

Read-out in assay [2]: Paternally Expressed 10 (PEG10), PEG10 (gene 23089)
The assay can be described thus: LTEA_HepaRG_PEG10: Life Technologies and Expression Analysis (LTEA) Assay for Paternally Expressed 10 (PEG10) using HepaRG (AID 2283520). A digest of the protocol: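 qRT-PCR read-out: PEG10 mRNA normalised to three housekeeping genes, fitted bidirectionally against 0.5% DMSO vehicle. HepaRG cells received test chemicals for 48 h in serum-free induction medium, 8 points, top 100 uM, half-log steps.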

Read-out in assay [3]: Nuclear factor NF-kappa-B p105 subunit (Homo sapiens) (UniProt P19838)
The assay can be described thus: LTEA_HepaRG_NFKB1: Life Technologies and Expression Analysis (LTEA) Assay for Nuclear Factor Kappa B Subunit 1 (NFKB1) using HepaRG (AID 2283521).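 Note: TaqMan qRT-PCR transcript normalised to ACTB GAPDH and POLR2A housekeeping genes.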 A digest of the protocol: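 Differentiated human HepaRG cells in serum-free induction medium with 0.5% DMSO were exposed for 48 h to eight half-log concentrations, top 100 uM, in duplicate. NFKB1 mRNA measured by Fluidigm TaqMan qRT-PCR, normalised to ACTB, GAPDH and POLR2A; bidirectional fit versus DMSO.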

Read-out in assay [4]: Protein phosphatase 2A (PPP2R4), PTPA (gene 5524)
The assay can be described thus: LTEA_HepaRG_PPP2R4: Life Technologies and Expression Analysis (LTEA) Assay for Protein phosphatase 2A (PPP2R4) using HepaRG (AID 2283522). A digest of the protocol: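 HepaRG, 48 h exposure, 8-pt half-log series from 100 uM, 0.5% DMSO vehicle, duplicates. Readout: PPP2R4 mRNA, Fluidigm qRT-PCR, housekeeping-normalized. Bidirectional curve fit vs DMSO baseline.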

Read-out in assay [5]: Phosphatase and tensin (PTEN), PTEN (gene 5728)
The assay can be described thus: LTEA_HepaRG_PTEN: Life Technologies and Expression Analysis (LTEA) Assay for Phosphatase and tensin (PTEN) using HepaRG (AID 2283523). In a few lines: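 Expression of PTEN is quantified in the human liver line HepaRG following two days of dosing (top concentration 100 uM, half-log dilutions, 0.5% DMSO). Values derive from bidirectional curve fitting relative to DMSO controls.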

Read-out in assay [6]: solute carrier (SLC22A1), SLC22A1 (gene 6580)
Put plainly: LTEA_HepaRG_SLC22A1: Life Technologies and Expression Analysis (LTEA) Assay for solute carrier (SLC22A1) using HepaRG (AID 2283524). In a few lines:
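Transcript induction or suppression of SLC22A1 in human HepaRG cultures is scored after 48 h chemical treatment, with DMSO (0.5%) as baseline for bidirectional fitting. Concentrations span eight half-log points topping at 100 uM.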

Read-out in assay [7]: NAD(P)H dehydrogenase [quinone] 1 (NQO1), NQO1 (gene 1728)
The assay can be described thus: LTEA_HepaRG_NQO1: Life Technologies and Expression Analysis (LTEA) Assay for NAD(P)H dehydrogenase [quinone] 1 (NQO1) using HepaRG (AID 2283526). A digest of the protocol:
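qRT-PCR read-out (Fluidigm TaqMan), normalized to three housekeeping genes, after 48 h chemical exposure of HepaRG cells. Concentrations: eight points, top 100 uM, half-log steps, 0.5% DMSO vehicle. Gain or loss of signal fitted relative to DMSO.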

Read-out in assay [8]: Nuclear factor erythroid 2-related factor 2 (Homo sapiens) (UniProt Q16236)
Put plainly: LTEA_HepaRG_NFE2L2: Life Technologies and Expression Analysis (LTEA) Assay for Nuclear factor erythroid 2-related factor 2 (NFE2L2) Transcription Factor using HepaRG (AID 2283527).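 Note: TaqMan qRT-PCR transcript level normalised to ACTB GAPDH and POLR2A housekeeping genes.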 A digest of the protocol: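 Human liver HepaRG line treated in duplicate for 48 h with an eight-point series topping at 100 uM. Gene expression of NFE2L2 by qRT-PCR, bidirectionally fitted against the vehicle control.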

Read-out in assay [9]: succinate dehydrogenase complex iron sulfur subunit B (SDHB), SDHB (gene 6390)
Put plainly: LTEA_HepaRG_SDHB: Life Technologies and Expression Analysis (LTEA) Assay for succinate dehydrogenase complex iron sulfur subunit B (SDHB) using HepaRG (AID 2283528). In a few lines: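 HepaRG cells (~100,000/well, plated 48 h) exposed in duplicate for 48 h in serum-free induction medium to 8-point half-log series from 100 uM in 0.5% DMSO; mRNA by qRT-PCR normalised to ACTB, GAPDH, POLR2A; bidirectional fit versus DMSO.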

Read-out in assay [10]: Signal transducer and activator of transcription 3 (Homo sapiens) (UniProt P40763)
Put plainly: LTEA_HepaRG_STAT3: Life Technologies and Expression Analysis (LTEA) Assay for Signal transducer and activator of transcription (STAT3) using HepaRG (AID 2283529). In a few lines: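 In this transcriptional endpoint, HepaRG cultures receive test chemicals at up to 100 uM for 48 h, tested in duplicate. STAT3 mRNA is normalized to ACTB, GAPDH and POLR2A.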

Read-out in assay [11]: solute carrier (SLCO1B1), SLCO1B1 (gene 10599)
The assay can be described thus: LTEA_HepaRG_SLCO1B1: Life Technologies and Expression Analysis (LTEA) Assay for solute carrier (SLCO1B1) using HepaRG (AID 2283530). In a few lines: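 Differentiated human HepaRG cells, plated 48 h, switched to serum-free induction medium and exposed in duplicate for 48 h to 8 half-log concentrations (top 100 uM) in 0.5% DMSO. SLCO1B1 mRNA by TaqMan qRT-PCR, normalized to ACTB/GAPDH/POLR2A.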

Read-out in assay [12]: Transforming Growth Factor (TGFA), TGFA (gene 7039)
The assay can be described thus: LTEA_HepaRG_TGFA: Life Technologies and Expression Analysis (LTEA) Assay for Transforming Growth Factor (TGFA) using HepaRG (AID 2283532). A digest of the protocol:
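Gene expression of TGFA was quantified by qRT-PCR after human HepaRG cells were treated for 48 h with test chemicals (eight concentrations, highest 100 uM, 0.5% DMSO). Activity in either direction was fitted relative to DMSO.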

Read-out in assay [13]: Transforming Growth Factor (TGFB1), TGFB1 (gene 7040)
The assay can be described thus: LTEA_HepaRG_TGFB1: Life Technologies and Expression Analysis (LTEA) Assay for Transforming Growth Factor (TGFB1) Transporter using HepaRG (AID 2283533). In a few lines: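 Differentiated human HepaRG cells in serum-free induction medium were exposed in duplicate for 48 h to eight concentrations (top 100 uM, half-log steps, 0.5% DMSO). TGFB1 mRNA was quantified by qRT-PCR, normalized to ACTB, GAPDH, POLR2A, and fitted bidirectionally against DMSO.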

Read-out in a further assay: TIMP1, TIMP1 (gene 7076)
The assay can be described thus: LTEA_HepaRG_TIMP1: Life Technologies and Expression Analysis (LTEA) Assay for TIMP1 using HepaRG (AID 2283534).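 Note: TaqMan qRT-PCR signal normalized to ACTB GAPDH and POLR2A housekeeping genes.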 In a few lines:
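Differentiated human HepaRG cells in serum-free induction medium were exposed 48 h to chemicals (8 half-log concentrations, top 100 uM, 0.5% DMSO). TIMP1 mRNA was quantified by TaqMan qRT-PCR, normalized to ACTB/GAPDH/POLR2A; bidirectional fit versus DMSO.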

Read-out in assay [14]: Tumor necrosis factor receptor 1 (TNFRSF1A), TNFRSF1A (gene 7132)
The assay can be described thus: LTEA_HepaRG_TNFRSF1A: Life Technologies and Expression Analysis (LTEA) Assay for Tumor necrosis factor receptor 1 (TNFRSF1A) using HepaRG (AID 2283535). In a few lines:
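Differentiated human HepaRG cells were exposed in duplicate for 48 h in serum-free induction medium to eight concentrations (top 100 uM, half-log steps, 0.5% DMSO). TNFRSF1A mRNA was quantified by qRT-PCR, normalized to ACTB, GAPDH and POLR2A, then fitted bidirectionally against DMSO.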

Read-out in assay [15]: Thyroid Hormone Responsive (THRSP), THRSP (gene 7069)
The assay can be described thus: LTEA_HepaRG_THRSP: Life Technologies and Expression Analysis (LTEA) Assay for Thyroid Hormone Responsive (THRSP) using HepaRG (AID 2283536). A digest of the protocol:
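Cell model: human HepaRG, approx. 100,000 cells/well, 0.5% DMSO vehicle. Exposure lasts 48 h; phenobarbital 1 mM serves as induction positive control. Gene expression is measured by qRT-PCR against three endogenous control genes.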

Read-out in assay [16]: sulfotransferase 2A1 (SULT2A1), SULT2A1 (gene 6822)
The assay can be described thus: LTEA_HepaRG_SULT2A1: Life Technologies and Expression Analysis (LTEA) Assay for sulfotransferase 2A1 (SULT2A1) using HepaRG (AID 2283531). A digest of the protocol:
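Differentiated human HepaRG cells in serum-free induction medium were exposed for 48 h to eight half-log concentrations (top 100 uM, 0.5% DMSO). SULT2A1 mRNA was measured by qRT-PCR, normalized to ACTB, GAPDH and POLR2A, and fitted bidirectionally against DMSO.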

Read-out in assay [17]: UDP glucuronosyltransferase (UGT1A1), UGT1A1 (gene 54658)
Put plainly: LTEA_HepaRG_UGT1A1: Life Technologies and Expression Analysis (LTEA) Assay for UDP glucuronosyltransferase (UGT1A1) using HepaRG (AID 2283538). In a few lines: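 HepaRG, 48 h chemical exposure (top 100 uM, half-log 8-pt, 0.5% DMSO vehicle), duplicate wells; qRT-PCR (TaqMan, Fluidigm array) for UGT1A1 mRNA, housekeeping-normalized; bidirectional curve fit vs DMSO baseline.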

Read-out in assay [18]: Pyruvate Dehydrogenase Kinase 4 (PDK4), PDK4 (gene 5166)
Put plainly: LTEA_HepaRG_PDK4: Life Technologies and Expression Analysis (LTEA) Assay for Pyruvate Dehydrogenase Kinase 4 (PDK4) using HepaRG (AID 2283525). In a few lines: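 Eight-point, half-log concentration series (max 100 uM, 0.5% DMSO) applied to differentiated HepaRG cells for 48 h in duplicate. Endpoint: PDK4 mRNA induction or repression by qRT-PCR against DMSO baseline.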

Signal transducer and activator of transcription 3 (Homo sapiens), sequence (P40763 whole entry, looked up): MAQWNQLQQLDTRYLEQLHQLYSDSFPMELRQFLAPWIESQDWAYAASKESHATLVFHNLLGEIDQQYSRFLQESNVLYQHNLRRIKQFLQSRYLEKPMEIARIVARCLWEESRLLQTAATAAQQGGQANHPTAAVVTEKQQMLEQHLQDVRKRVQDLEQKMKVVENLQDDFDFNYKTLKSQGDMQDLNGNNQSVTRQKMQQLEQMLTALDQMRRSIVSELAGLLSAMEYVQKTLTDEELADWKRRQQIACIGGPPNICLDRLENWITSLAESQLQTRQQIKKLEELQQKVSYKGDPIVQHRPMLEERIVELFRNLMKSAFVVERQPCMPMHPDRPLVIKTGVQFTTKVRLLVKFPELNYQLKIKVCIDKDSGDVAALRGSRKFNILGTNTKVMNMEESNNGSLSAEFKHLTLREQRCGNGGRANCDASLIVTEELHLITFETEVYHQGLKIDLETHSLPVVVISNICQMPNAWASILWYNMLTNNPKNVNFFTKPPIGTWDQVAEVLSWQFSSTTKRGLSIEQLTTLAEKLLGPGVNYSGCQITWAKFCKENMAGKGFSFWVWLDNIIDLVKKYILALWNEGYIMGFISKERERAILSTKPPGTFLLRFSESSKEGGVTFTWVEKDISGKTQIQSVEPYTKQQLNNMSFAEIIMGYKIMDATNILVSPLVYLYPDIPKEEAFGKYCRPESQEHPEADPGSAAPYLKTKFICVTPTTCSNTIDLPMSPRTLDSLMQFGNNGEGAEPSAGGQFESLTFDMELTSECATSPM
Nuclear factor NF-kappa-B p105 subunit (Homo sapiens), sequence (P19838 whole entry, looked up): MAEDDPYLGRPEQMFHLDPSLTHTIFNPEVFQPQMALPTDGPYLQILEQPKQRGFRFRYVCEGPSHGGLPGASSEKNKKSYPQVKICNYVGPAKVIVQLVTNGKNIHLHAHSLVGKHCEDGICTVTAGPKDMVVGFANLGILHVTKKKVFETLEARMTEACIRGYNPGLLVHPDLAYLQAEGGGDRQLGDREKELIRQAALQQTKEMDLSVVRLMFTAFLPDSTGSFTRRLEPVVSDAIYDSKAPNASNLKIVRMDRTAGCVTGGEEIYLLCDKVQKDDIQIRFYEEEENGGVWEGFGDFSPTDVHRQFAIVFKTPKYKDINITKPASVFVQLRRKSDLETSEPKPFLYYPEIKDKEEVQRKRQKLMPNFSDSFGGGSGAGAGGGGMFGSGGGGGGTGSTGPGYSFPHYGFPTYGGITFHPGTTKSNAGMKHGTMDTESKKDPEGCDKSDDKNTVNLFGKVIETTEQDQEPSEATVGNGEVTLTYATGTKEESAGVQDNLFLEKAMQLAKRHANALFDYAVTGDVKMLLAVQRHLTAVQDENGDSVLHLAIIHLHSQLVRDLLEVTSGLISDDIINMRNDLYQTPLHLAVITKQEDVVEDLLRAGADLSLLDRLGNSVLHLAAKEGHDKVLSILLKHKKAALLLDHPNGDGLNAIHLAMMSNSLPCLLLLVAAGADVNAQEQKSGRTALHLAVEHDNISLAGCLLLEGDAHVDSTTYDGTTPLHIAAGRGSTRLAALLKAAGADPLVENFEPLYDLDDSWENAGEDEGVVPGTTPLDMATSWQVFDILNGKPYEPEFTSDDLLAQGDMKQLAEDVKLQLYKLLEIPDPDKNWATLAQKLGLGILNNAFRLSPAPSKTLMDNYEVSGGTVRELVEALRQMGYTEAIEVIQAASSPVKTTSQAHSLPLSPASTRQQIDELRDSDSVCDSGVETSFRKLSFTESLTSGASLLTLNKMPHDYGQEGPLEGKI
Nuclear factor erythroid 2-related factor 2 (Homo sapiens), sequence (Q16236 whole entry, looked up): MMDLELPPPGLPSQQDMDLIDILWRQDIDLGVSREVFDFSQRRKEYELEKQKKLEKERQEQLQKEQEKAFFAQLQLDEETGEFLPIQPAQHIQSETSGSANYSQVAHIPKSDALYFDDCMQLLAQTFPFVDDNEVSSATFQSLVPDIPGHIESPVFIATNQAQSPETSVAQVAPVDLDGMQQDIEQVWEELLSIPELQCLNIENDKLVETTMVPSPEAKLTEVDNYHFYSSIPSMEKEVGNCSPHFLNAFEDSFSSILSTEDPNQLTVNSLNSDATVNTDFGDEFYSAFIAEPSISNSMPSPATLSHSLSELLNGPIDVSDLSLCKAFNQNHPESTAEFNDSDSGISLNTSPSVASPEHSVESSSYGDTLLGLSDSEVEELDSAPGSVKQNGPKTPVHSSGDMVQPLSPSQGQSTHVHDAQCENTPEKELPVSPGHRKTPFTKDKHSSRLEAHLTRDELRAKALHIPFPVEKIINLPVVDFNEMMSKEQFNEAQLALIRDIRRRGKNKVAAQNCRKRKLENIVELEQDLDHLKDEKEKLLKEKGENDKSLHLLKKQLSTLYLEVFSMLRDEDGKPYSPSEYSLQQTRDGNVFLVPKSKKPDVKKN

As to `CC[C@H](C)C(=O)O[C@H]1C[C@H](O)C=C2C=C[C@H](C)[C@H](CC[C@@H](O)C[C@@H](O)CC(=O)O)[C@H]21`, the outcome in the assay with MYC, MYC (gene 4609) is “inactive”; in assay [1], “inactive”; in assay [2], “inactive”; in assay [3], “inactive”; in [4], “inactive”; in assay [5], “inactive”. Further, the compound was called inactive in [6], in [7], in assay [8], in assay [9], in [10] and in assay [11]. Further, the outcome was “inactive” in [12]; “inactive” in [13]; “inactive” with TIMP1, TIMP1 (gene 7076); “inactive” in assay [14]. In addition, the concentration at half-maximal activity (AC50) in [15] was 21.9 µM (active).

As for `CCCCCCCCCCCCCCO`, the outcome with MYC, MYC (gene 4609) is “inactive”; in assay [1] it was “inactive”; in [2], “inactive”; in assay [3], “inactive”; in [4], “inactive”; in assay [5], “inactive”. Further, the call in assay [6], in assay [8], in assay [9], in assay [10], in assay [11] and in assay [16] was inactive. The outcome is “inactive” in assay [12]; “inactive” in assay [13]; “inactive” with TIMP1, TIMP1 (gene 7076); “inactive” in [14]; “inactive” in [15]; “inactive” in [17].

As for `CCc1ccc(O)c(C(C)(C)C)c1`, the outcome was “inactive” with MYC, MYC (gene 4609); “inactive” in assay [1]; “inactive” in assay [2]; “inactive” in [3]; “inactive” in assay [4]; “inactive” in [5]. Further, the outcome in assay [6], in assay [18], in assay [8], in assay [9], in assay [10] and in assay [11] was inactive. The outcome in assay [12] was “inactive”; in assay [13], “inactive”; with TIMP1, TIMP1 (gene 7076), “inactive”; in assay [14], “inactive”; in [15] it was “inactive”.

As for `O=C1CN(N=Cc2ccc([N+](=O)[O-])o2)C(=O)N1`, the AC50 in the assay with MYC, MYC (gene 4609) is 80.1 µM (active); in assay [6], 32.7 µM (active); in assay [9], 16.1 µM (active); in assay [15], 9.92 µM (active). Also, the call in assay [1], in [2], in assay [4], in assay [5], in assay [7] and in assay [10] was inactive. For the same compound, the outcome was “inactive” in assay [11]; “inactive” in assay [12]; “inactive” in assay [13]; “inactive” with TIMP1, TIMP1 (gene 7076); “inactive” in assay [14].

What is called AC50 is the midpoint of the concentration-response curve, whichever way the signal moves.
